# From PubChem BioAssay (NCI)
# Several values for one entry are separate records, joined by “and”; a condition that tells them apart may be missing. Equal values may be shown once. Compounds without any hit were thinned out: in the full panel of roughly 83,000, 20% have a hit.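 48-hour exposure, single concentration, 96-well plates; percent growth endpoint where 0 means no net growth. Active: below 10.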 Values without a mark were called inactive. Activity calls are given as the source filed them.
# Key:
# Assay in all cases: NCI-60 one-dose screen, 48 h (100 = growth as untreated, 0 = no growth, -100 = all killed)
# DU-145 prostate = test system: DU-145 prostate
# K-562 leukemia = test system: K-562 leukemia
# MALME-3M melanoma = test system: MALME-3M melanoma
# MDA-MB-231 breast = test system: MDA-MB-231 breast
# RXF 393 renal = test system: RXF 393 renal
# SF-268 CNS = test system: SF-268 CNS
# SF-295 CNS = test system: SF-295 CNS
# SF-539 CNS = test system: SF-539 CNS
# UACC-257 melanoma = test system: UACC-257 melanoma
# M14 melanoma = test system: M14 melanoma
smiles,measurement,setting,value
O=C(O)c1c(Cl)c(Cl)c(Cl)c(Cl)c1-c1c2cc(I)c(=O)c(I)c-2oc2c(I)c(O)c(I)cc12,growth,DU-145 prostate; 10 µM,93.5% and 95.2% and 112%
same,growth,DU-145 prostate; 100 µM,59%
same,growth,K-562 leukemia; 10 µM,112% and 113% and 92.3%
same,growth,K-562 leukemia; 100 µM,-33.1% (active)
same,growth,MALME-3M melanoma; 10 µM,110% and 56.4%
same,growth,MALME-3M melanoma; 100 µM,-11.9% (active)
same,growth,MDA-MB-231 breast; 10 µM,94.7% and 102% and 104%
same,growth,MDA-MB-231 breast; 100 µM,-39.7% (active)
same,growth,RXF 393 renal; 10 µM,92.5% and 90.9% and 57.7%
same,growth,RXF 393 renal; 100 µM,-78.9% (active)
same,growth,SF-268 CNS; 10 µM,88.2% and 78.4% and 96.9%
same,growth,SF-268 CNS; 100 µM,19.8%
same,growth,SF-295 CNS; 10 µM,100% and 98.8% and 96.3%
same,growth,SF-295 CNS; 100 µM,15.3%
same,growth,SF-539 CNS; 10 µM,95.4% and 96.5% and 77.9%
same,growth,SF-539 CNS; 100 µM,-67.5% (active)
same,growth,UACC-257 melanoma; 10 µM,115% and 117% and 90.6%
same,growth,UACC-257 melanoma; 100 µM,22.9%
same,growth,M14 melanoma; 10 µM,104% and 95.6% and 119%
same,growth,M14 melanoma; 100 µM,69.7%
COc1ccc(-c2cscc2N)cc1,growth,DU-145 prostate; 10 µM,83.3%
same,growth,DU-145 prostate; 100 µM,69.8%
same,growth,K-562 leukemia; 10 µM,54.4%
same,growth,K-562 leukemia; 100 µM,22.9%
same,growth,MALME-3M melanoma; 10 µM,138%
same,growth,MALME-3M melanoma; 100 µM,66.9%
same,growth,MDA-MB-231 breast; 10 µM,55.3%
same,growth,MDA-MB-231 breast; 100 µM,50.8%
same,growth,RXF 393 renal; 10 µM,106%
same,growth,RXF 393 renal; 100 µM,89.5%
same,growth,SF-268 CNS; 10 µM,91%
same,growth,SF-268 CNS; 100 µM,41.3%
same,growth,SF-295 CNS; 10 µM,54.1%
same,growth,SF-295 CNS; 100 µM,40.9%
same,growth,SF-539 CNS; 10 µM,78.7%
same,growth,SF-539 CNS; 100 µM,44.3%
same,growth,UACC-257 melanoma; 10 µM unless noted,41.2% [100 µM]
same,growth,M14 melanoma; 10 µM,76.1%
same,growth,M14 melanoma; 100 µM,43.4%
NC1=CC(=O)c2ccccc2C1=O,growth,DU-145 prostate; 10 µM unless noted,63.8%
same,growth,K-562 leukemia; 10 µM unless noted,92.6%
same,growth,MALME-3M melanoma; 10 µM unless noted,38.8%
same,growth,MDA-MB-231 breast; 10 µM unless noted,82.1%
same,growth,RXF 393 renal; 10 µM unless noted,100%
same,growth,SF-268 CNS; 10 µM unless noted,95.6%
same,growth,SF-295 CNS; 10 µM unless noted,69%
same,growth,SF-539 CNS; 10 µM unless noted,106%
same,growth,UACC-257 melanoma; 10 µM unless noted,69%
same,growth,M14 melanoma; 10 µM unless noted,83%
O=C(/C=C/C=C/c1ccccc1)c1ccco1,growth,DU-145 prostate; 10 µM unless noted,99.7%
same,growth,K-562 leukemia; 10 µM unless noted,43%
same,growth,MALME-3M melanoma; 10 µM unless noted,113%
same,growth,MDA-MB-231 breast; 10 µM unless noted,102%
same,growth,RXF 393 renal; 10 µM unless noted,46%
same,growth,SF-268 CNS; 10 µM unless noted,91.5%
same,growth,SF-295 CNS; 10 µM unless noted,112%
same,growth,SF-539 CNS; 10 µM unless noted,106%
same,growth,UACC-257 melanoma; 10 µM unless noted,108%
same,growth,M14 melanoma; 10 µM unless noted,93.9%
O=C(/C=C\c1cc(Br)ccc1O)/C=C/c1cc(Br)ccc1O,growth,DU-145 prostate; 10 µM unless noted,2.79% (active)
same,growth,K-562 leukemia; 10 µM unless noted,5.64% (active)
same,growth,MALME-3M melanoma; 10 µM unless noted,-5.41% (active)
same,growth,MDA-MB-231 breast; 10 µM unless noted,0.442% (active)
same,growth,RXF 393 renal; 10 µM unless noted,-49.4% (active)
same,growth,SF-268 CNS; 10 µM unless noted,-17.9% (active)
same,growth,SF-295 CNS; 10 µM unless noted,-1.61% (active)
same,growth,SF-539 CNS; 10 µM unless noted,-49.1% (active)
same,growth,UACC-257 melanoma; 10 µM unless noted,-16.7% (active)
same,growth,M14 melanoma; 10 µM unless noted,-51.7% (active)
CNc1ccc2c(c1)c1ccccc1n2C,growth,DU-145 prostate; 10 µM unless noted,102%
same,growth,K-562 leukemia; 10 µM unless noted,105%
same,growth,MALME-3M melanoma; 10 µM unless noted,106%
same,growth,MDA-MB-231 breast; 10 µM unless noted,98.5%
same,growth,RXF 393 renal; 10 µM unless noted,113%
same,growth,SF-268 CNS; 10 µM unless noted,95.1%
same,growth,SF-295 CNS; 10 µM unless noted,98.7%
same,growth,SF-539 CNS; 10 µM unless noted,98.1%
same,growth,UACC-257 melanoma; 10 µM unless noted,107%
same,growth,M14 melanoma; 10 µM unless noted,116%
CCOC(=O)c1c(C)[nH]c(CO)c1C,growth,DU-145 prostate; 10 µM unless noted,101%
same,growth,K-562 leukemia; 10 µM unless noted,101%
same,growth,MALME-3M melanoma; 10 µM unless noted,91.1%
same,growth,MDA-MB-231 breast; 10 µM unless noted,104%
same,growth,RXF 393 renal; 10 µM unless noted,134%
same,growth,SF-268 CNS; 10 µM unless noted,96.7%
same,growth,SF-295 CNS; 10 µM unless noted,95.1%
same,growth,SF-539 CNS; 10 µM unless noted,104%
same,growth,UACC-257 melanoma; 10 µM unless noted,94.2%
same,growth,M14 melanoma; 10 µM unless noted,95.5%
Cc1ccc(NS(=O)(=O)c2ccc(C)cc2)cc1,growth,DU-145 prostate; 10 µM unless noted,101% and 104%
same,growth,K-562 leukemia; 10 µM unless noted,85.7% and 101%
same,growth,MALME-3M melanoma; 10 µM unless noted,105% and 101%
same,growth,MDA-MB-231 breast; 10 µM unless noted,103% and 107%
same,growth,RXF 393 renal; 10 µM unless noted,103% and 96.1%
same,growth,SF-268 CNS; 10 µM unless noted,97.8% and 93.1%
same,growth,SF-295 CNS; 10 µM unless noted,95.5% and 93.4%
same,growth,SF-539 CNS; 10 µM unless noted,111% and 101%
same,growth,UACC-257 melanoma; 10 µM unless noted,89.8% and 77.2%
same,growth,M14 melanoma; 10 µM unless noted,98% and 99.2%
COc1ccccc1OC(=O)Oc1ccccc1OC,growth,DU-145 prostate; 10 µM unless noted,112% and 96%
same,growth,K-562 leukemia; 10 µM unless noted,125% and 104%
same,growth,MALME-3M melanoma; 10 µM unless noted,94.8% and 98.5%
same,growth,MDA-MB-231 breast; 10 µM unless noted,103% and 107%
same,growth,RXF 393 renal; 10 µM unless noted,102% and 113%
same,growth,SF-268 CNS; 10 µM unless noted,111% and 94.9%
same,growth,SF-295 CNS; 10 µM unless noted,106% and 103%
same,growth,SF-539 CNS; 10 µM unless noted,121% and 103%
same,growth,UACC-257 melanoma; 10 µM unless noted,97.6% and 115%
same,growth,M14 melanoma; 10 µM unless noted,103% and 99.7%
O=[N+]([O-])c1ccc(N=Nc2ccc(O)cc2O)cc1,growth,DU-145 prostate; 10 µM unless noted,83.2%
same,growth,K-562 leukemia; 10 µM unless noted,20.6%
same,growth,MALME-3M melanoma; 10 µM unless noted,72.5%
same,growth,MDA-MB-231 breast; 10 µM unless noted,47.4%
same,growth,RXF 393 renal; 10 µM unless noted,20.6%
same,growth,SF-268 CNS; 10 µM unless noted,78%
same,growth,SF-295 CNS; 10 µM unless noted,50.6%
same,growth,SF-539 CNS; 10 µM unless noted,37.7%
same,growth,UACC-257 melanoma; 10 µM unless noted,43.7%
same,growth,M14 melanoma; 10 µM unless noted,51.3%
